Screening data deposited in PubChem BioAssay by The Scripps Research Institute Molecular Screening Center.
An excerpt weighted towards active compounds, which were near 5.7% of everything screened.
hgDAF-12 ag: activates the H. glycines DAF-12 receptor ligand-binding domain; HEK293 GAL4-hgDAF12 UAS-luciferase reporter, agonist luminescence; normalized to butyrate control; activation, % at 6.8 µM; 370,000 compounds, 1.8% hits; AID 687014;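 active = activation above a cutoff set at the mean of all screened compounds plus 3 SD, cut at about 10% in these data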;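 note: 0% = DMSO wells and 100% = sodium butyrate wells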
DAX1 inh-1: DAX1 (NR0B1) inhibition, primary screen. HEK293T StAR-luciferase reporter, SF-1/DAX-1 repression relief. inhibition, % at 6.8 µM. 370,000 compounds, 1.1% hits;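 active = inhibition above the mean over all tested compounds plus 3 SD, cut at about 3.6% in these data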;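 note: 0% = DAX-1 cells with DMSO and 100% = cells lacking DAX-1 with DMSO; higher inhibition means more luminescence from relief of DAX-1 repression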
ssDAF-12 act: S. stercoralis DAF-12 activation, primary screen. HEK293 ssDAF-12/GRIP1 lit1-tk-luc reporter, luminescence; % of 3 µM dafachronic acid response. activation, % at 6.8 µM. 370,000 compounds, 1% hits. AID 652126;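 active = activation above the mean over all tested compounds plus 3 SD, cut at about 0.9% in these data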;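 note: 0% = DMSO-only wells and 100% = 3 µM delta7-dafachronic acid wells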
hcDAF-12 act: activators of H. contortus DAF-12 nuclear receptor. HEK293 hcDAF-12 lit1-tk-luc reporter, luminescence; 0% DMSO, 100% Δ7-dafachronic acid. activation, % at 6.8 µM. 370,000 compounds, 1.4% hits. AID 652067;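 active = activation above the mean of all tested compounds plus 3 SD, cut at about 5.5% in these data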;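 note: 100% = response to 3 µM Δ7-dafachronic acid high control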
AHR activator: activators of human aryl hydrocarbon receptor. activation, % at 5 µM. 320,000 compounds, 2.5% hits. AID 2796. AHR-responsive luciferase reporter cells, luminescence; in the data active = activation above about 47%;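 note: 0% = vehicle wells and 100% = reference agonist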
Target sequence (P35869 whole entry, looked up): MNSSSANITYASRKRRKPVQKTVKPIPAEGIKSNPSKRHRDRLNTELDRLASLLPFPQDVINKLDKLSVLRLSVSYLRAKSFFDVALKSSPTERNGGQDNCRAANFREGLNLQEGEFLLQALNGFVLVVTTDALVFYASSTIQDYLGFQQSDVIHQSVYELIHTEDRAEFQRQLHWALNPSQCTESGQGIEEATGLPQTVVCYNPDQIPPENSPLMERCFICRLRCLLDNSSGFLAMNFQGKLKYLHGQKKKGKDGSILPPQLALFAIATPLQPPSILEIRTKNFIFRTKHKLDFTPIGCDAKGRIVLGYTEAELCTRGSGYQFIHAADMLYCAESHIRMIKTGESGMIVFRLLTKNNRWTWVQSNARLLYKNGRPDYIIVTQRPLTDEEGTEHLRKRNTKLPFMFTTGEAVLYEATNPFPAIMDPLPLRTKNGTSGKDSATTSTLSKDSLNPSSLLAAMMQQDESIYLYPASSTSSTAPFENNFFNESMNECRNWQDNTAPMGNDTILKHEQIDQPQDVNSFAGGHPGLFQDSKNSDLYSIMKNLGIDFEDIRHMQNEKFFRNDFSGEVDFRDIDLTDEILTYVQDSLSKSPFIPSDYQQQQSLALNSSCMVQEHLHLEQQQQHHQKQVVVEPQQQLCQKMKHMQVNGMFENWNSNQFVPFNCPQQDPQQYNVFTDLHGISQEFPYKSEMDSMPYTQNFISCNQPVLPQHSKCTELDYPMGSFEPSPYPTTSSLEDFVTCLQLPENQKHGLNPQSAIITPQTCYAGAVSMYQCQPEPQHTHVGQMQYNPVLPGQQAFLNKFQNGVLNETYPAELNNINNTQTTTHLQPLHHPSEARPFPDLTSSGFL
DAX1 inh-2: inhibitors of human orphan nuclear receptor DAX1 (NR0B1); HEK293 Gal4-DAX1 luciferase reporter, luminescence; inhibition, % at 6.75 µM; 340,000 compounds, 0.99% hits; AID 504766;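 active = inhibition above the mean over all tested compounds plus 3 SD, cut at about 4.2% in these data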;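 note: 0% = DAX1-transfected cells with DMSO and 100% = empty-vector control cells with DMSO; inhibition shows as a rise in luminescence from relieved DAX1 repression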
LXR ag: activates human LXR-beta, counter-screen for hcDAF-12 agonists; shares compounds with hcDAF-12 act; HEK293 Gal4-LXR tk-luc reporter, luminescence, 24 h; normalized: DMSO 0%, positive control 100%; activation, % at 6.8 µM; 3,400 tested, under 10 active; AID 743027;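 active = mean percent activation of the reporter above a cutoff set as the average over tested compounds plus their standard deviation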
hcDAF12 ag: confirmation of H. contortus DAF-12 agonists. shares compounds with hcDAF-12 act. HEK293 hcDAF-12 lit1-tk-luc reporter, luminescence; % of Δ7-dafachronic acid response. activation, % at 6.8 µM. 3,400 compounds, 61% hits. AID 743032;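 active = mean activation across triplicate tests above the threshold derived from the earlier primary screen, cut at about 5.5% in these data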;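 note: 0% = DMSO only wells and 100% = 3 µM Δ7-dafachronic acid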
Starred values were filed as active, the others as inactive.

Results for Cc1nc(C)c2c(=O)cc(-c3ccccc3)[nH]c2n1 ?
hgDAF-12 ag: 7; DAX1 inh-1: -2; ssDAF-12 act: -1; hcDAF-12 act: -2; AHR activator: 1; DAX1 inh-2: -2

How did CCn1cc(Br)c(C(=O)NN)n1 do in these assays?
hgDAF-12 ag: 8; DAX1 inh-1: 3; ssDAF-12 act: 0; hcDAF-12 act: 6.7*; AHR activator: 50*; DAX1 inh-2: 2; LXR ag: 0; hcDAF12 ag: 2

Results for Cc1cc(C)c(O)c(-c2cc(C(=O)Nc3cccnc3)[nH]n2)c1 ?
hgDAF-12 ag: 1; DAX1 inh-1: 0; ssDAF-12 act: -2; hcDAF-12 act: -3; AHR activator: -2; DAX1 inh-2: -1

How did Oc1ccccc1-c1nc(N2CCN(Cc3ccccc3)CC2)c2ccccc2n1 do in these assays?
hgDAF-12 ag: 6; DAX1 inh-1: 0; ssDAF-12 act: 0; hcDAF-12 act: 8.5*; AHR activator: 36; DAX1 inh-2: -1; LXR ag: 0; hcDAF12 ag: 4

What do the screens show for `CCOC(=O)c1c(C)oc2c1c(CN1CCN(C(=O)OCC)CC1)c(O)c1ccccc12`?
hgDAF-12 ag: 13*; DAX1 inh-1: 2; ssDAF-12 act: 1; hcDAF-12 act: 8.6*; AHR activator: 50*; DAX1 inh-2: 1; LXR ag: 0; hcDAF12 ag: 5

Results for Brc1ccc(-c2nnc(-c3ccco3)o2)cc1 ?
hgDAF-12 ag: 9; DAX1 inh-1: 1; ssDAF-12 act: -1; hcDAF-12 act: 5; AHR activator: -2; DAX1 inh-2: 2

What do the screens show for `Cc1ccc(N=Cc2ccc(N(C)C)cc2)cc1`?
hgDAF-12 ag: 2; DAX1 inh-1: 0; ssDAF-12 act: -1; hcDAF-12 act: 1; AHR activator: -1; DAX1 inh-2: -1

How did Cc1ccc(S(=O)(=O)CCC(=O)Nc2cccc(Cl)c2)cc1 do in these assays?
hgDAF-12 ag: -1; DAX1 inh-1: 0; ssDAF-12 act: -1; hcDAF-12 act: -1; AHR activator: 2; DAX1 inh-2: -1

Results for N#CC(=C=[N-])c1nc2ccccc2nc1-[n+]1cccc(NC(=O)c2ccccc2)c1 ?
hgDAF-12 ag: 3; DAX1 inh-1: 0; ssDAF-12 act: -1; hcDAF-12 act: -1; AHR activator: -2; DAX1 inh-2: 0

How did Cn1c2ccc(F)cc2c2nc3ccccc3nc21 do in these assays?
hgDAF-12 ag: 3; DAX1 inh-1: 0; ssDAF-12 act: 1; hcDAF-12 act: 7.1*; AHR activator: 43; DAX1 inh-2: 2; LXR ag: 0; hcDAF12 ag: 8.3*

How did Cc1cc(C)c2oc(-c3ccc(Cl)c(NC(=O)c4ccc(C#N)cc4F)c3)nc2c1 do in these assays?
hgDAF-12 ag: 1; DAX1 inh-1: 0; ssDAF-12 act: 0; hcDAF-12 act: 6.6*; AHR activator: 44; DAX1 inh-2: 1; LXR ag: 0; hcDAF12 ag: 5.7*

How did Cc1ccc(NC(=O)c2ccccc2)cc1C do in these assays?
hgDAF-12 ag: 3; DAX1 inh-1: 0; ssDAF-12 act: -1; hcDAF-12 act: 0; AHR activator: 29; DAX1 inh-2: 1

How did CCOC(=O)n1ccc(C(=O)Nc2ccccc2F)n1 do in these assays?
hgDAF-12 ag: 5; DAX1 inh-1: 1; ssDAF-12 act: -1; hcDAF-12 act: 0; AHR activator: -4; DAX1 inh-2: 0

What do the screens show for `CCCCC(=O)/C=C/n1c(=S)oc2ccccc21`?
hgDAF-12 ag: 8; DAX1 inh-1: 1; ssDAF-12 act: 1; hcDAF-12 act: 6.6*; AHR activator: 2; DAX1 inh-2: 0; LXR ag: 0; hcDAF12 ag: 4

Results for Cc1onc(C(=O)N2CCOCC2)c1[N+](=O)[O-] ?
hgDAF-12 ag: -5; DAX1 inh-1: -1; ssDAF-12 act: -1; hcDAF-12 act: 7.2*; AHR activator: 2; DAX1 inh-2: 2; LXR ag: 0; hcDAF12 ag: 1

Results for Cc1cccc(C2c3[nH]c4ccccc4c3CCN2C(=O)CN2CCOC2=O)n1 (configuration not stated) ?
hgDAF-12 ag: -2; DAX1 inh-1: -1; ssDAF-12 act: 0; hcDAF-12 act: 7.0*; AHR activator: 11; DAX1 inh-2: 0; LXR ag: 0; hcDAF12 ag: 6.1*

What do the screens show for `OCCCCCN=c1cc(-c2ccccc2)oc2ccc(Cl)cc12`?
hgDAF-12 ag: 9; DAX1 inh-1: 1; ssDAF-12 act: -1; hcDAF-12 act: 5; AHR activator: 6; DAX1 inh-2: 2

Results for Nc1nc(NCC2CCCO2)nc(Nc2ccccc2)c1[N+](=O)[O-] (configuration not stated) ?
hgDAF-12 ag: -1; DAX1 inh-1: -1; ssDAF-12 act: -2; hcDAF-12 act: 0; AHR activator: 3; DAX1 inh-2: -1

Results for C/C(=N\NC(=O)c1ccccc1)c1ccc(NC(=O)c2cccs2)cc1 ?
hgDAF-12 ag: 0; DAX1 inh-1: 1; ssDAF-12 act: -2; hcDAF-12 act: 0; AHR activator: 14; DAX1 inh-2: 0

How did COc1ccc2nc(NC(=O)c3cccs3)sc2c1 do in these assays?
hgDAF-12 ag: 12*; DAX1 inh-1: 1; ssDAF-12 act: 0; hcDAF-12 act: 6.7*; AHR activator: -7; LXR ag: 2; hcDAF12 ag: 7.2*

What do the screens show for `COc1ccc(S(=O)(=O)NC(C)C(=O)NCc2cccnc2)cc1Cl` (configuration not stated)?
hgDAF-12 ag: -1; DAX1 inh-1: 0; ssDAF-12 act: -1; hcDAF-12 act: -1; AHR activator: -1; DAX1 inh-2: 1

Results for Cc1cc(N)n2ncc(-c3ccc(Cl)cc3)c2n1 ?
hgDAF-12 ag: 10; DAX1 inh-1: 3; ssDAF-12 act: 0; hcDAF-12 act: 6.7*; AHR activator: 69*; DAX1 inh-2: 1; LXR ag: 1; hcDAF12 ag: 5

What do the screens show for `C/C(=N\NC(=O)c1cc(C)oc1C)c1ccc2ccccc2c1`?
hgDAF-12 ag: 11*; DAX1 inh-1: 0; ssDAF-12 act: -2; hcDAF-12 act: 7.2*; AHR activator: 14; DAX1 inh-2: 4.4*; LXR ag: 0; hcDAF12 ag: -1

How did COc1ccc(Cc2c(-c3ccc(OC)c(OC)c3)nc3c(C)cc(Br)cn23)c(C)c1 do in these assays?
hgDAF-12 ag: -4; DAX1 inh-1: -2; ssDAF-12 act: -2; hcDAF-12 act: -2
